Holding throughout (assay): NCI-60 one-dose screen, 48 h (100 = growth as untreated, 0 = no growth, -100 = all killed)
Holding throughout (conditions): 10 µM unless noted

The test system of assay [1] is HCT-15 colon.
Assay [2] has as its system HT29 colon.
For assay [3], the system named is SNB-75 CNS.
Assay [4] relates to SNB-19 CNS.
In assay [5] the test system is U251 CNS.
The test system of assay [6] is PC-3 prostate.
In assay [7] the test system is SK-MEL-5 melanoma.
Assay [8] deals with UACC-62 melanoma.
In assay [9] the test system is LOX IMVI melanoma.
In assay [10] the test system is SK-MEL-28 melanoma.

Structures are written as SMILES. About 83,000 compounds went through this panel and 20% of them were active in at least one assay; those are over-represented in the sample as a whole.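 A percent growth of 40 corresponds to 60% growth inhibition; 0 means no net growth; -100 means all cells died. Active threshold: below 10.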 Unmarked numbers belong to inactive results. Calls of active or inactive are those of the source.

In the case of `O=C(CSc1nccc(Nc2ccc(S(=O)(=O)Nc3nccs3)cc2)n1)c1ccc(F)cc1`, the growth is 98.1% in assay [1]; 106% in assay [2]; 94% in assay [3]; 100% in assay [4]; 102% in assay [5]; 96.1% in assay [6]. For the same molecule, the growth is 98.7% in [7], 94.5% in assay [8], 97.5% in assay [9] and 106% in assay [10].

`CC/C=C\C[C@H](O)C/C=C1/C(=O)C=C[C@@H]1C/C=C\CCCCO`: the growth in assay [1] is 2.31% (active); in [2], -39% (active); in assay [3], 76.1%; in assay [4], 55.8%; in assay [5], -33% (active); in assay [6], 0.486% (active). For the same molecule, the growth in [7] was 10.5%; in assay [8], -23.3% (active); in [9] it was -68.9% (active); in assay [10], 16.7%.

Consider `CS(=O)(=O)c1ccc(Nc2nc(N[C@H]3CCCC[C@H]3N)nc3cc[nH]c(=O)c23)cc1`, for which the growth is 102% in [1]; 15.5% in assay [2]; 4.36% (active) in assay [3]; 4.85% (active) in assay [4]; 4.89% (active) in assay [5]; 14.2% in [6]. Moreover, the growth in assay [7] was -40.1% (active); in [8] it was -33.9% (active); in [9] it was -10.7% (active); in assay [10] it was 3.17% (active).

Turning to `Fc1c[c-]c(-c2ccccn2)c(F)c1.[CH3-].[Pt+2].c1ccc(P(C[PH+](c2ccccc2)c2ccccc2)c2ccccc2)cc1`, the growth in [1] is -51.4% (active); in assay [2] it was 1.16% (active); in assay [3], -14.1% (active); in assay [4], -54.8% (active); in assay [5] it was -71.7% (active); in assay [6] it was -33.2% (active). The growth in assay [7] was -97.1% (active); in assay [8], -18.7% (active); in assay [9], -92.9% (active); in assay [10] it was -51.2% (active).

Consider `COc1cc(C(=O)c2cc(C)c3[nH]c4ccc(Cl)cc4c3c2C)cc(OC)c1OC`, for which the growth is 7.42% (active) in [1]; 18.6% in [2]; 22.9% in assay [3]; 35.6% in assay [4]; 20% in [5]; 27.3% in [6]. The growth is -55.8% (active) in [7], 42.6% in assay [8], 8.56% (active) in [9] and 53.6% in assay [10].

Consider `COC(=O)[C@]12CC[C@@H](C)[C@H](C)[C@@H]1C1=CC[C@@H]3[C@@]4(C)C(C=O)=C[C@@](C)(COC(C)=O)C4=CC[C@@]3(C)[C@]1(C)CC2`, for which the growth in assay [1] is -41.6% (active); in [2] it was -31.5% (active); in assay [3] it was 15.7%; in assay [4], 29.8%; in assay [5] it was -25.8% (active); in [6], 12.7%. The growth in assay [7] is -36.6% (active); in assay [8], -11.1% (active); in [9] it was -93.7% (active); in assay [10], -60.2% (active).

As for `C=CC(=O)Nc1cccc(Oc2nccc(Nc3nnc(C4CC4)s3)n2)c1`, the growth in assay [1] is 91.5%; in assay [2], 96.8%; in [3], 71.4%; in assay [4] it was 82.7%; in [5] it was 94.1%; in assay [6], 91.7%. In addition, the growth in assay [7] was 89.5%; in assay [8], 95.6%; in [9] it was 89.6%; in assay [10] it was 98.8%.

Consider `CNc1ccc(NC)c2c1C(=O)c1ccccc1C2=O`, for which the growth in [1] is 77.1%; in [2], 98.7%; in assay [3] it was 52.3%; in assay [4], 85.5%; in [5], 87%; in [6] it was 84%. Besides, the growth in assay [7] is 93.6%; in assay [8] it was 87.9%; in [9], 84.9%; in assay [10], 102%.

With `OC(COc1ccccc1Cl)COc1ccccc1Cl`, the growth was 86.1% in assay [1]; 92.5% in assay [2]; 85.4% in assay [3]; 108% in [4]; 91.5% in assay [5]; 95.9% in assay [6]. In addition, the growth in assay [7] is 96.8%; in assay [8], 92%; in assay [9], 85.3%; in assay [10] it was 94.2%.

On to `CN(C)CC1C(=O)O[C@H]2[C@H]1CC/C(COC(=O)c1cc3ccccc3[nH]1)=C\CC[C@@]1(C)O[C@@H]21` (stereo not given in full), for which the growth in assay [1] is -57.9% (active); in assay [2], -75.7% (active); in assay [3], -59.6% (active); in [4], 49.5%; in assay [5], -60.9% (active); in [6], -23.7% (active). In addition, the growth in [7] was -98.6% (active); in [8], -52% (active); in assay [9], -92.7% (active); in assay [10], -59.1% (active).

On to `CCc1ccccc1-n1c(N)c(C#N)c(-c2ccc(N(C)C)cc2)c(C#N)c1=O`, for which the growth in assay [1] was 97.7%; in assay [2], 101%; in assay [3] it was 88.3%; in [4], 101%; in [5], 91.1%; in assay [6], 82.6%. In addition, the growth in assay [7] is 86.5%; in assay [8] it was 88%; in assay [9], 92.7%; in [10] it was 100%.

Consider `COCCc1ccc(OCC(O)CNC(C)C)cc1` (stereo not given), for which the growth in assay [1] is 102%; in assay [2], 98.9%; in assay [3] it was 90.4%; in assay [4] it was 105%; in assay [5], 98.2%; in [6], 96.6%. Moreover, the growth in assay [7] was 108%; in assay [8] it was 113%; in assay [9], 96.6%; in [10], 98.9%.

As for `Cc1ccc(S(=O)(=O)Oc2cc(OS(=O)(=O)c3ccc(C)cc3)cc(OS(=O)(=O)c3ccc(C)cc3)c2)cc1`, the growth in [1] was 98.1%; in assay [2], 98.7%; in [3], 95.4%; in [4], 104%; in assay [5] it was 108%; in assay [6], 86.9%. Further, the growth in assay [7] is 94.4%; in assay [8], 86.1%; in assay [9] it was 98.1%; in assay [10], 112%.
